Reference: PubChem BioAssay (Tox21)
Results filed as inconclusive are left out. Active and inactive are the calls of the source. Unless noted, calls follow the shape of the dose curve; as a rule, active = well fitted curve in the direction sought with a large enough effect in the repeat runs; inconclusive = weak or mixed curves; inactive = no such curve, though single readings can be large; an effect the other way counts as inactive or inconclusive.

What was measured:
[1] = qHTS assay to identify small molecule that activate the aryl hydrocarbon receptor (AhR) signaling pathway - cell viability counter screen (AID 743086);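 also: HepG2 liver cells carrying the AhR DRE luciferase reporter; series mostly up to about 70 µM; nearly all actives have a fitted effect of over 45% in size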
Method in brief: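 HepG2-AhR-luc (HG2L7.5c1) cells, 4000/well, were preincubated 5 h at 37C, exposed to compound in qHTS format for 24 hr at 37C, then given CellTiter-Fluor for 30 min; viability was read as fluorescence in the reporter wells.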

[2] = molecular target: Peroxisome proliferator-activated receptor gamma (Homo sapiens) (UniProt P37231); experiment: qHTS assay to identify small molecule agonists of the peroxisome proliferator-activated receptor gamma (PPARg) signaling pathway (AID 743094; active = well fitted activation curve with a large enough effect in the signal ratio in the repeat runs, not every such curve was filed as active; the % refers to the signal ratio)
Chain of Peroxisome proliferator-activated receptor gamma (Homo sapiens) (P37231 whole entry, looked up): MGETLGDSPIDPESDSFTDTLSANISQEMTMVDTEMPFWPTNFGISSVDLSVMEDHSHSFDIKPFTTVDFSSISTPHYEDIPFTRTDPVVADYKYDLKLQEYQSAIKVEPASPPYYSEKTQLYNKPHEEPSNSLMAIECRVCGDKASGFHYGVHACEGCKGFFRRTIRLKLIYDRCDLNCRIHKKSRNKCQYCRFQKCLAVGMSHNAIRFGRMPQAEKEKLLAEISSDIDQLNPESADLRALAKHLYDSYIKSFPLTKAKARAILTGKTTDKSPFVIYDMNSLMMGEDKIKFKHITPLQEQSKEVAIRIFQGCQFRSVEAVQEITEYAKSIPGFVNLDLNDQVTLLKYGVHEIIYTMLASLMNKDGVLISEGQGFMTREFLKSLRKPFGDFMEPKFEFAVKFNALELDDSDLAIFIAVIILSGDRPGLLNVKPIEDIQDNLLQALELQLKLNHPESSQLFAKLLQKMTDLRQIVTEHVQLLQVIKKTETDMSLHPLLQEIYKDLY
Method in brief: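 Cells from the PPARg UAS-bla HEK293H line are plated and incubated 5 h at 37C. Compounds in DMSO are pinned in and left 17 h at 37C. LiveBLAzer B/G substrate is then added for 1 h at room temperature before fluorescence is measured.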

[3] = molecular target: Peroxisome proliferator-activated receptor gamma (Homo sapiens) (UniProt P37231); experiment: qHTS assay to identify small molecule antagonists of the peroxisome proliferator-activated receptor gamma (PPARg) signaling pathway (AID 743191; calls by dose curve; also: series mostly up to about 63 µM; nearly all actives have a fitted effect of over 30% in size)
Method in brief: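 GeneBLAzer PPARg UAS-bla HEK293H cells carrying a UAS-driven beta-lactamase reporter were plated at 3000 cells/well, preincubated 5 h at 37C, then given compound for 17 h at 37C; LiveBLAzer B/G FRET substrate was read after 1 h at room temperature.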

[4] = qHTS assay to identify small molecule antagonists of the peroxisome proliferator-activated receptor gamma (PPARg) signaling pathway - cell viability counter screen (AID 743194); details: Potency: co-treated with 50 nM rosiglitazone; also: nearly all actives have a fitted effect of over 55% in size
Method in brief: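 PPARg-UAS-bla HEK293H cells were plated, rested 5 h at 37 C, then treated with compounds plus rosiglitazone (50 nM final) for 17 h at 37 C; viability was then read by CellTiter-Glo luminescence after 30 min at room temperature.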

[5] = qHTS assay for small molecule agonists of the antioxidant response element (ARE) signaling pathway (AID 743202; active = well fitted activation curve with a large enough effect in the signal ratio in the repeat runs, not every such curve was filed as active; the % refers to the signal ratio)
Method in brief: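 Steps: seed ARE-bla HepG2 cells (2,000/well); incubate 5 h at 37 C; add compounds by pin tool; incubate 16 h at 37 C; add FRET substrate; read fluorescence after 2 h at RT.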

[6] = qHTS assay for small molecule agonists of the antioxidant response element (ARE) signaling pathway - cell viability counter screen (AID 743203; calls by dose curve; also: nearly all actives have a fitted effect of over 55% in size)
Method in brief: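 Cytotoxicity was tested in parallel with the ARE reporter screen. ARE-bla HepG2 cells were exposed to compounds for 16 hrs, and viability was taken from CellTiter-Glo luminescence.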

[7] = qHTS assay for small molecule activators of the heat shock response signaling pathway - cell viability counter screen (AID 743209); also: nearly all actives have a fitted effect of over 50% in size
Method in brief: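 Cytotoxicity counter screen run in parallel with the HSE beta-lactamase reporter, using the same wells. HeLa HSE-bla cells received compound for 5 h at 37 C; ATP-based CellTiter-Glo luminescence was measured after 30 min at room temperature.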

[8] = qHTS assay for small molecule activators of the heat shock response signaling pathway (AID 743210; active = well fitted activation curve with a large enough effect in the signal ratio in the repeat runs, with a control signal flat, not every such curve was filed as active; the % refers to the signal ratio;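 also: HeLa cells with beta-lactamase reporter driven by heat shock elements; series mostly up to about 63 µM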)
Method in brief: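 Activation of heat shock element-controlled beta-lactamase expression is measured in HeLa cells by LiveBLAzer FRET fluorescence, with compound exposure lasting 5 h at 37 C and substrate loading 2.5 h at room temperature.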

[9] = qHTS assay to identify small molecule agonists of the peroxisome proliferator-activated receptor delta (PPARd) signaling pathway - cell viability counter screen (AID 743211); also: nearly all actives have a fitted effect of over 55% in size
Method in brief: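 In the same wells used for beta-lactamase reporter measurement, cytotoxicity is scored by CellTiter-Glo. HEK293H PPARd-bla cells receive compound for 17 h at 37C following a 5 h settling period.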

[10] = molecular target: Peroxisome proliferator-activated receptor delta (Homo sapiens) (UniProt Q03181); experiment: qHTS assay to identify small molecule agonists of the peroxisome proliferator-activated receptor delta (PPARd) signaling pathway (AID 743212; calls by dose curve)
Chain of Peroxisome proliferator-activated receptor delta (Homo sapiens) (Q03181 whole entry, looked up): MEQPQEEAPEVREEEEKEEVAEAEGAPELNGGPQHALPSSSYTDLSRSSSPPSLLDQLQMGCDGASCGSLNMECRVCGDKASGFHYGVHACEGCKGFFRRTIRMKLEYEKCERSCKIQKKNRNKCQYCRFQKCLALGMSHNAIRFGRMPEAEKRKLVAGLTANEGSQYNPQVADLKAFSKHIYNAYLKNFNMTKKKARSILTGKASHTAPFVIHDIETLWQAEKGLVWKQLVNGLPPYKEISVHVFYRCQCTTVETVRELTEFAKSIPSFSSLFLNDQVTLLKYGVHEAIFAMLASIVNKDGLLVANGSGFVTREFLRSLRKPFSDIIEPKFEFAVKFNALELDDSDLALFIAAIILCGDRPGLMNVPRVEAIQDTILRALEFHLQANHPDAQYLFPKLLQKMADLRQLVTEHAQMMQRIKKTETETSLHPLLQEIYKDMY
Method in brief: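 Cells expressing a UAS-driven beta-lactamase reporter (PPARd-bla HEK293H) were given test compounds after a 5 h settle and kept at 37 C. Reporter activity was then measured as FRET fluorescence using LiveBLAzer B/G substrate.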

[11] = qHTS assay to identify small molecule antagonists of the peroxisome proliferator-activated receptor delta (PPARd) signaling pathway - cell viability counter screen (AID 743213); also: nearly all actives have a fitted effect of over 50% in size
Method in brief: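 Agonist-stimulated (L165041, 300 nM final) HEK293H PPARd UAS-bla cells are exposed to compounds for 17 h at 37 C, and ATP-based luminescence (CellTiter-Glo) from the same wells reports cytotoxicity.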

[12] = molecular target: Peroxisome proliferator-activated receptor delta (Homo sapiens) (UniProt Q03181); experiment: qHTS assay to identify small molecule antagonists of the peroxisome proliferator-activated receptor delta (PPARd) signaling pathway (AID 743215; active = well fitted inhibition curve with a large enough effect in the signal ratio in the repeat runs, not every such curve was filed as active; the % refers to the signal ratio; also: series mostly up to about 62 µM)
Method in brief: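 Cells: HEK293H with a UAS-driven beta-lactamase reporter responsive to PPARd. Compounds were co-added with L165041 (300 nM, final) and incubated 17 h at 37 C before a 2 h room-temperature FRET substrate step and fluorescence reading.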

[13] = qHTS assay to identify small molecule agonists of the farnesoid-X-receptor (FXR) signaling pathway - cell viability counter screen (AID 743218); also: nearly all actives have a fitted effect of over 45% in size
Method in brief: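 Cells were seeded, left 5 h at 37 C and 5% CO2, then dosed with compound in DMSO for 16 h. After the beta-lactamase FRET read, CellTiter-Glo was added and luminescence measured 30 min later.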

[14] = qHTS assay to identify small molecule antagonists of the farnesoid-X-receptor (FXR) signaling pathway - cell viability counter screen (AID 743221; active = well fitted cell-killing curve with a large enough effect in the repeat runs, not every such curve was filed as active; also: nearly all actives have a fitted effect of over 50% in size)
Method in brief: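 Here viability was scored by luminescence after CellTiter-Glo addition to wells already read for beta-lactamase. Prior treatment: compound plus CDCA (50 uM final), 16 h, 37 C, HEK 293T FXR-bla cells.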

[15] = molecular target: Aryl hydrocarbon receptor (Homo sapiens) (UniProt P35869); experiment: qHTS assay to identify small molecule that activate the aryl hydrocarbon receptor (AhR) signaling pathway (AID 743085);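 also: HG2L7.5c1 human HepG2 liver cells with stably integrated DRE-driven firefly reporter; series mostly up to about 70 µM; nearly all actives have a fitted effect of over 15% in size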
Chain of Aryl hydrocarbon receptor (Homo sapiens) (P35869 whole entry, looked up): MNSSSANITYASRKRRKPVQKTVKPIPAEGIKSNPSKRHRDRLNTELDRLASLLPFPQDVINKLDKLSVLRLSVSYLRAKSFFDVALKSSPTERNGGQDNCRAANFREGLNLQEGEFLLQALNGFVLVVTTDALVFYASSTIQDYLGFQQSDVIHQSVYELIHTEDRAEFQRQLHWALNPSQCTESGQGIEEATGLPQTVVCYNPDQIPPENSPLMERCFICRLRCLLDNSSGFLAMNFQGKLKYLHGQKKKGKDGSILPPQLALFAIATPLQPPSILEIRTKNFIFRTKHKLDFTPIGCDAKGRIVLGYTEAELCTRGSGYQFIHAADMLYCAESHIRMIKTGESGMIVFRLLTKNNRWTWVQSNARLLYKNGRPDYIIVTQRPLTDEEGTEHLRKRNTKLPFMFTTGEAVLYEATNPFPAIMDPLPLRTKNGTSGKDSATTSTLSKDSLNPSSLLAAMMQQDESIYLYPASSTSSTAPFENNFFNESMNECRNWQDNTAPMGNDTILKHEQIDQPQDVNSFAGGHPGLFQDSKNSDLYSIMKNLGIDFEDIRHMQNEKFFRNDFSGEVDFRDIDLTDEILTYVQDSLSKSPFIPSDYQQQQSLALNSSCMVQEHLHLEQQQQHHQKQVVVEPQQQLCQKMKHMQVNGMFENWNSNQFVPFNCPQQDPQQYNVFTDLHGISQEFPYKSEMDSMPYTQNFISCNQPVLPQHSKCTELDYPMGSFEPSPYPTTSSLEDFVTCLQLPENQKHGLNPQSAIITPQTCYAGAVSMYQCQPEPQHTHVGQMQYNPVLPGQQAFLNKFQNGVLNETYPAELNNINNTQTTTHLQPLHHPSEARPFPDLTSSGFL
Method in brief: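 Stably transfected human liver carcinoma cells (HG2L7.5c1; 20 DRE-firefly luciferase) were incubated 5 h, dosed, and kept 24 h at 37C. Agonism was scored from increased luciferase luminescence.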

[16] = molecular target: Vitamin D3 receptor (Homo sapiens) (UniProt P11473); experiment: qHTS assay to identify small molecule agonists of the vitamin D receptor (VDR) signaling pathway (AID 743222; calls by dose curve)
Chain of Vitamin D3 receptor (Homo sapiens) (P11473 whole entry, looked up): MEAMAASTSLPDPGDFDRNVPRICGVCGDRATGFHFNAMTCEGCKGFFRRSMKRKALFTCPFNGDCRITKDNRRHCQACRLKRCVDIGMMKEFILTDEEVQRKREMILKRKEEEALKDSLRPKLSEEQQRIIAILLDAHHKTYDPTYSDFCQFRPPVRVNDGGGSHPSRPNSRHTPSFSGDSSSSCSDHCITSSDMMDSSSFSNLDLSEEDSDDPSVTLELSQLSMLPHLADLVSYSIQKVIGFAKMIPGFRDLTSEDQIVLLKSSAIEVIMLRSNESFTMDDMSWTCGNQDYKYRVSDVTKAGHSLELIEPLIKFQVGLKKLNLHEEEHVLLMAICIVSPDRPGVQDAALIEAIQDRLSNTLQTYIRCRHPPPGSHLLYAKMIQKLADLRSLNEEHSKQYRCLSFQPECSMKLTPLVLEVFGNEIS
Method in brief: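 Cells carrying a VDR-driven beta-lactamase reporter are seeded at 2,000 per well and rested 4 h. Compounds in DMSO are added for 16 h at 37C, and FRET substrate fluorescence is measured after 2 h at room temperature.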

[17] = molecular target: Vitamin D3 receptor (Homo sapiens) (UniProt P11473); experiment: qHTS assay to identify small molecule antagonists of the vitamin D receptor (VDR) signaling pathway (AID 743223; active = well fitted inhibition curve with a large enough effect in the signal ratio in the repeat runs, not every such curve was filed as active; the % refers to the signal ratio)
Method in brief: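 Inhibition of agonist-driven VDR signalling is scored in VDR-bla cells: 3 nM final 1alpha,25-dihydroxyvitamin D3 plus compound, 16 h at 37C, then beta-lactamase detection by FRET substrate fluorescence after 2 h.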

[18] = qHTS assay to identify small molecule agonists of the vitamin D receptor (VDR) signaling pathway - cell viability counter screen (AID 743224); also: series mostly up to about 63 µM; nearly all actives have a fitted effect of over 50% in size
Method in brief: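 Cells: VDR-bla, 2,000/well, settled 4 h. Treatment: compounds in DMSO, 16 h, 37C/5% CO2. Readout: CellTiter-Glo luminescence after 30 min RT.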

[19] = molecular target: Bile acid receptor (Homo sapiens) (UniProt Q96RI1); experiment: qHTS assay to identify small molecule antagonists of the farnesoid-X-receptor (FXR) signaling pathway (AID 743217; active = well fitted inhibition curve with a large enough effect in the signal ratio in the repeat runs, not every such curve was filed as active; the % refers to the signal ratio)
Chain of Bile acid receptor (Homo sapiens) (Q96RI1 whole entry, looked up): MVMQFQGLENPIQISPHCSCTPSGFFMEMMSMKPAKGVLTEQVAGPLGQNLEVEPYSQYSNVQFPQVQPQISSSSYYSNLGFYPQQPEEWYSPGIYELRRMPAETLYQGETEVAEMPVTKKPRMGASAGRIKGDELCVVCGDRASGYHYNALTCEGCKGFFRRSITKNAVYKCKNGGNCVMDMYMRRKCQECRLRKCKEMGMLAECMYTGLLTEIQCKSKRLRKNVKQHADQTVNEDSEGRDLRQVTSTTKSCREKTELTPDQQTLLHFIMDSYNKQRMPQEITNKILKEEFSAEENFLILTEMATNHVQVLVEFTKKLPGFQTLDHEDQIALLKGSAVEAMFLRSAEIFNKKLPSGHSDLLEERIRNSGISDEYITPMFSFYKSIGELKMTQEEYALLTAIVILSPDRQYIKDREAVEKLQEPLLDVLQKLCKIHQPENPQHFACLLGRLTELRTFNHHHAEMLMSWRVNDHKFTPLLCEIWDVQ
Method in brief: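 Cells carrying a UAS-driven beta-lactamase reporter (GeneBLAzer FXR-UAS-bla HEK 293T) were plated and rested 5 h at 37 °C. Compounds in DMSO were added alongside chenodeoxycholic acid agonist at 50 uM final and left 16 h at 37 °C before FRET substrate readout.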

[20] = molecular target: Bile acid receptor (Homo sapiens) (UniProt Q96RI1); experiment: qHTS assay to identify small molecule agonists of the farnesoid-X-receptor (FXR) signaling pathway (AID 743220; active = well fitted activation curve with a large enough effect in the signal ratio in the repeat runs, not every such curve was filed as active; the % refers to the signal ratio)
Method in brief: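 FXR-UAS-bla HEK 293T cells carrying a UAS-driven beta-lactamase reporter were plated for 5 h at 37C/5% CO2, then exposed to DMSO-dissolved Tox21 10K compounds for 16 h at 37C. A LiveBLAzer B/G FRET substrate was loaded for 2 h at room temperature before fluorescence reading.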

Measured: Potency

CCC1(CC)C(=O)C=CNC1=O
inactive: [1] | [2] | [3] | [4] | [5] | [6] | [7] | [8] | [9] | [10] | [11] | [12] | [13] | [14]

CCN(CCO)CCO
inactive: [15] | [2] | [3] | [4] | [7] | [8] | [9] | [10] | [11] | [13] | [14] | [16] | [17] | [18]

Oc1ccc2c3c1O[C@H]1[C@@H](O)C=C[C@H]4[C@@H](C2)NCC[C@@]341
inactive: [15] | [1] | [4] | [6] | [7] | [11] | [19] | [13] | [20] | [14] | [16] | [17]

O=C(O)C(F)(F)C(F)(F)C(F)(F)C(F)(F)C(F)(F)C(F)(F)F
inactive: [15] | [1] | [2] | [6] | [7] | [8] | [9] | [11] | [12] | [19] | [13] | [20] | [14] | [16] | [17] | [18]

O=C1CC(=O)NC(=O)N1
inactive: [15] | [1] | [3] | [4] | [5] | [7] | [8] | [9] | [10] | [11] | [12] | [19] | [13] | [20] | [14] | [16] | [17] | [18]

COc1cc(CC(C)N)cc(OC)c1OC (stereo not drawn)
inactive: [15] | [1] | [3] | [4] | [5] | [6] | [7] | [8] | [9] | [11] | [12] | [13] | [14]

CC(C)C(C)(N)C#N (stereo not drawn)
inactive: [15] | [1] | [4] | [5] | [6] | [7] | [8] | [9] | [10] | [11] | [19] | [13] | [20] | [14] | [16] | [18]
